Among the data in PubChem BioAssay (NCI) are growth values, retold here.

Assay in all cases: NCI-60 one-dose screen, 48 h (100 = growth as untreated, 0 = no growth, -100 = all killed)
Holding throughout (conditions): 10 µM unless noted

Test [1] deals with SK-MEL-2 melanoma.
For test [2], the system named is EKVX NSCLC.
Test [3] relates to SN12C renal.
Test [4] has as its system UO-31 renal.
Test [5] has as its system TK-10 renal.
Test [6] has as its system ACHN renal.
In test [7] the test system is CAKI-1 renal.
In test [8] the test system is A498 renal.
In test [9] the test system is CCRF-CEM leukemia.
Test [10] deals with MOLT-4 leukemia.
For test [11], the system named is SR leukemia.
Test [12] has as its system RPMI-8226 leukemia.
In test [13] the test system is OVCAR-8 ovarian.
The subject of test [14] is OVCAR-5 ovarian.
Test [15] has as its system OVCAR-4 ovarian.
Test [16] relates to SK-OV-3 ovarian.
The test system of test [17] is IGROV1 ovarian.
In test [18] the test system is OVCAR-3 ovarian.
Test [19] concerns HS 578T breast.
The test system of test [20] is NCI/ADR-RES ovarian.

This is part of a sample that, as a whole, favours compounds with a hit. Of some 83,000 tested, about 20% had one in any assay.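 96-well plates, one dose, 48 hours. Percent growth reported; active if below 10.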 Unmarked numbers belong to inactive results. Calls of active or inactive are those of the source.

For `CC1OC(C(=O)N2CCN(CCO)CC2)CC1COC1CCCCC1` (stereo not given), the growth in test [1] is 107% [50 µM]; in [2], 99.8% [50 µM]; in test [3] it was 92.1% [50 µM]; in test [4] it was 70.4% [50 µM]; in test [5], 129% [50 µM]; in [6] it was 94.3% [50 µM]. For the same molecule, the growth in test [7] was 85.3% [50 µM]; in test [8], 126% [50 µM]; in test [9], 106% [50 µM]; in test [10], 97.1% [50 µM]; in test [11] it was 88% [50 µM]; in test [12], 96.3% [50 µM]. The growth in test [13] was 99.2% [50 µM]; in test [14], 104% [50 µM]; in test [15] it was 104% [50 µM]; in test [16] it was 97.9% [50 µM]; in test [17] it was 98% [50 µM]; in test [18], 96.7% [50 µM]. Moreover, the growth in [19] is 87.2% [50 µM]; in [20], 93% [50 µM].

Turning to `Oc1ccc(C2OCCO2)c2cccnc12`, the growth in test [1] is 70.4%; in test [2] it was 78.4%; in test [3], 49.1%; in test [4], 45%; in test [5], 95.5%; in test [6], 67.5%. For the same molecule, the growth in test [7] is 105%; in test [8] it was 88.2%; in [9] it was 13.5%; in [10], 20.5%; in [11] it was 31.8%; in test [12], 29.6%. Further, the growth in test [13] is 24.6%; in test [14], 59.3%; in test [15], 15.3%; in test [16], 93.5%; in [17], 74.2%; in [18], 4.41% (active). For the same molecule, the growth in test [19] is 76.4%; in test [20] it was 27.5%.

With `COc1cccc(/C=C/C(=O)/C=C(/C=C/c2cccc(OC)c2OC)OB(F)F)c1OC`, the growth is 110% in test [1]; 87.7% in test [2]; 43% in test [3]; 37.8% in [4]; 68% in [5]; 19.6% in [6]. Moreover, the growth in test [7] was 35.8%; in test [8], 122%; in test [9], 7.53% (active); in test [10], 9.58% (active); in [11], 15.2%; in test [12], 23.6%. The growth in test [13] was 16.7%; in test [14], 64%; in test [15] it was 50.7%; in test [16], 97%; in test [17], 33.7%; in [18], 10.8%. Also, the growth in test [19] is 38.3%; in test [20] it was 19.6%.

Consider `O=C(N/N=C/c1ccccc1Cl)c1ccccc1Nc1ccnc(C(F)(F)F)c1`, for which the growth is -24% (active) in test [1]; 11.7% in test [2]; 9.09% (active) in test [3]; 1.62% (active) in test [4]; 16.1% in test [5]; 1.95% (active) in test [6]. The growth was 1.49% (active) in test [7]; -25% (active) in [8]; 11.2% in test [9]; 2.63% (active) in test [10]; -3.24% (active) in test [11]; -34.9% (active) in test [12]. Also, the growth was 7.58% (active) in test [13]; 6.58% (active) in [14]; -1.98% (active) in [15]; -8.48% (active) in test [16]; 9.79% (active) in test [17]; 3.44% (active) in test [18]. The growth is 19.3% in [19] and 4.04% (active) in test [20].

With `C#CC(F)(F)[C@]1(O)CCC2C3CCC4=CC(=O)CCC4=C3[C@@H](c3ccc(N(C)C)cc3)C[C@@]21C` (stereo not given in full), the growth was 91.8% in [1]; 90.4% in test [2]; 104% in test [3]; 76.3% in test [4]; 89.7% in [5]; 99.4% in test [6]. Also, the growth in test [7] was 86.4%; in [8] it was 87.9%; in test [9] it was 56.7%; in test [10], 75.4%; in [11] it was 63.8%; in [12], 74.6%. In addition, the growth was 86.7% in test [13]; 119% in [14]; 88.4% in [15]; 87.8% in test [16]; 99% in [17]; 95.1% in test [18]. Besides, the growth in test [19] was 89.1%; in [20], 94.6%.

In the case of `CCN(CC)CCOc1ccc(/C(=C(\C)Cc2ccc(OC)cc2)c2ccc(O)cc2)cc1`, the growth in test [1] was -45.7% (active); in test [2], 66.5%; in test [3], 54.9%; in [4], -34.2% (active); in [5] it was 35.8%; in [6], 18.9%. Besides, the growth in test [7] is -21.3% (active); in test [8], 92.9%; in test [9], -3.51% (active); in test [10], -9% (active); in test [11], -52.4% (active); in test [12], -33.2% (active). In addition, the growth is 29% in test [13]; 69.3% in test [14]; 46.7% in test [15]; 64.5% in test [16]; 47.3% in [17]; 46.7% in test [18]. The growth is 33.5% in test [19] and 53.1% in [20].

Take `COc1cc(C)cc(-c2c(-c3cc(N4CC(O)C4)nc(-c4cccnc4)n3)cnn2C)c1`: the growth is 113% in [1]; 91.7% in test [2]; 77.8% in test [3]; 76.7% in test [4]; 99.5% in test [5]; 66.5% in test [6]. Further, the growth is 94.5% in test [7]; 72.8% in test [8]; 78.9% in test [9]; 94.6% in [10]; 88.3% in test [11]; 77.7% in test [12]. Moreover, the growth was 92.7% in [13]; 99.9% in test [14]; 88.7% in [15]; 118% in test [16]; 120% in test [17]; 101% in [18]. The growth was 80.5% in test [19] and 83.1% in test [20].
